Data reported in PubChem BioAssay AID1159580 (chemical genetic matrix, 2015).
In all, about 5,500 compounds went through this assay and about 2,000 (36%) were called active. Roughly 18% stayed inconclusive and do not appear here. No stated cut-off is given here; in the data, active means normalized growth mostly below about 0.91 (no sharp cut-off); inconclusive means no clear call, values can overlap the other calls; inactive means mostly above about 0.92. The list shows a part of the results.

Assay: chemical genetic growth profiling, strain panel (AID 1159580);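 further: tested at 20 µM; growth read once vehicle control cultures reached saturation at 30 °C; 1 = growth at the plate median or of vehicle wells; lower values mean less growth of the strain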
Conditions: growth OD

Measured: normalized growth

NS(=O)(=O)c1cc2c(cc1C(F)(F)F)NC(Cc1ccccc1)NS2(=O)=O (centres undefined)
inactive: S. cerevisiae deletion strains, locus YJR066W, strain TOR1, hits give low values 0.949 | S. cerevisiae deletion strains, locus YKL009W, strain mrt4, hits give low values 0.983 | S. cerevisiae deletion strains, locus YKL068W, hits give low values 1 | S. cerevisiae deletion strains, locus YKL085W, strain MDH1 (second series), hits give low values 0.999 | S. cerevisiae deletion strains, locus YKL085W, strain MDH1, hits give low values 0.999 | S. cerevisiae deletion strains, locus YKL160W, strain elf1, hits give low values 0.977 | S. cerevisiae deletion strains, locus YKL190W, strain CNB1, hits give low values 1 | S. cerevisiae deletion strains, locus YKR001C, strain vps1, hits give low values 0.982 | S. cerevisiae deletion strains, locus YKR026C, strain gcn3, hits give low values 0.998 | S. cerevisiae deletion strains, locus YKR091W, strain srl3, hits give low values 0.982 | S. cerevisiae deletion strains, locus YLL001W, strain dnm1, hits give low values 0.981 | S. cerevisiae deletion strains, locus YLL026W, hits give low values 0.991 | S. cerevisiae deletion strains, locus YLL041C, strain sdh2, hits give low values 0.985 | S. cerevisiae deletion strains, locus YLR027C, strain aat2, hits give low values 0.985 | S. cerevisiae deletion strains, locus YLR039C, strain RIC1, hits give low values 1.04 | S. cerevisiae deletion strains, locus YLR058C, strain SHM2, hits give low values 1 | S. cerevisiae deletion strains, locus YLR102C, strain apc9, hits give low values 1.01 | S. cerevisiae deletion strains, locus YLR113W, strain HOG1, hits give low values 0.983 | S. cerevisiae deletion strains, locus YLR221C, strain rsa3, hits give low values 0.973 | S. cerevisiae deletion strains, locus YLR258W, strain gsy2, hits give low values 0.993 | S. cerevisiae deletion strains, locus YLR262C, strain YPT6 (second series), hits give low values 0.987 | S. cerevisiae deletion strains, locus YLR262C, strain YPT6, hits give low values 1.01 | S. cerevisiae deletion strains, locus YLR268W, strain sec22, hits give low values 0.999 | S. cerevisiae deletion strains, locus YLR320W, strain mms22, hits give low values 0.957 | S. cerevisiae deletion strains, locus YLR330W, strain CHS5, hits give low values 1.01 | S. cerevisiae deletion strains, locus YLR342W, strain FKS1 (second series), hits give low values 1.06 | S. cerevisiae deletion strains, locus YLR342W, strain FKS1, hits give low values 0.988 | S. cerevisiae deletion strains, locus YLR357W, strain rsc2, hits give low values 0.978 | S. cerevisiae deletion strains, locus YLR370C, strain arc18, hits give low values 0.983 | S. cerevisiae deletion strains, locus YLR371W, strain rom2, hits give low values 1.01 | S. cerevisiae deletion strains, locus YLR384C, strain iki3, hits give low values 0.986 | S. cerevisiae deletion strains, locus YLR418C, strain cdc73, hits give low values 1.01 | S. cerevisiae deletion strains, locus YML016C, strain PPZ1, hits give low values 1.01 | S. cerevisiae deletion strains, locus YML032C, strain rad52, hits give low values 0.983 | S. cerevisiae deletion strains, locus YML120C, strain ndi1, hits give low values 0.981 | S. cerevisiae deletion strains, locus YML124C, strain tub3, hits give low values 1 | S. cerevisiae deletion strains, locus YMR058W, strain fet3, hits give low values 0.97 | S. cerevisiae deletion strains, locus YMR078C, strain ctf18, hits give low values 1 | S. cerevisiae deletion strains, locus YMR125W, strain sto1, hits give low values 1.01 | S. cerevisiae deletion strains, locus YMR129W, hits give low values 0.992 | S. cerevisiae deletion strains, locus YMR205C, strain PFK2, hits give low values 0.978 | S. cerevisiae deletion strains, locus YMR223W, strain ubp8, hits give low values 1.02 | S. cerevisiae deletion strains, locus YMR231W, strain pep5, hits give low values 1 | S. cerevisiae deletion strains, locus YMR307W, strain GAS1, hits give low values 1.06 | S. cerevisiae deletion strains, locus YNL067W, strain RPL9B, hits give low values 0.985 | S. cerevisiae deletion strains, locus YNL071W, strain lat1, hits give low values 0.994 | S. cerevisiae deletion strains, locus YNL153C, strain GIM3, hits give low values 0.975 | S. cerevisiae deletion strains, locus YNL183C, strain NPR1, hits give low values 0.927 | S. cerevisiae deletion strains, locus YNL209W, strain ssb2, hits give low values 0.993 | S. cerevisiae deletion strains, locus YNL233W, strain BNI4, hits give low values 0.993 | S. cerevisiae deletion strains, locus YNL248C, strain rpa49, hits give low values 0.996 | S. cerevisiae deletion strains, locus YNL250W, strain rad50, hits give low values 1.01 | S. cerevisiae deletion strains, locus YNL271C, strain bni1, hits give low values 1.01 | S. cerevisiae deletion strains, locus YNL298W, strain CLA4, hits give low values 1.02 | S. cerevisiae deletion strains, locus YNL307C, strain MCK1, hits give low values 1.01 | S. cerevisiae deletion strains, locus YNL322C, strain KRE1 (second series), hits give low values 0.992 | S. cerevisiae deletion strains, locus YNR049C, strain mso1, hits give low values 0.986 | S. cerevisiae deletion strains, locus YNR052C, strain pop2, hits give low values 1.01 | S. cerevisiae deletion strains, locus YOL006C, strain TOP1, hits give low values 0.953 | S. cerevisiae deletion strains, locus YOL012C, strain htz1 0.78 | S. cerevisiae deletion strains, locus YOL147C, strain pex11, hits give low values 1.01 | S. cerevisiae deletion strains, locus YOR001W, strain rrp6, hits give low values 0.997 | S. cerevisiae deletion strains, locus YOR061W, strain CKA2, hits give low values 1 | S. cerevisiae deletion strains, locus YOR069W, strain VPS5, hits give low values 1.01 | S. cerevisiae deletion strains, locus YOR070C, strain gyp1, hits give low values 0.999 | S. cerevisiae deletion strains, locus YOR080W, strain dia2, hits give low values 0.982 | S. cerevisiae deletion strains, locus YOR083W, strain WHI5, hits give low values 0.969 | S. cerevisiae deletion strains, locus YOR106W, strain vam3, hits give low values 0.958 | S. cerevisiae deletion strains, locus YOR136W, strain idh2, hits give low values 0.992 | S. cerevisiae deletion strains, locus YOR144C, strain elg1, hits give low values 0.998 | S. cerevisiae deletion strains, locus YOR184W, strain ser1, hits give low values 0.998 | S. cerevisiae deletion strains, locus YOR231W, strain MKK1, hits give low values 0.987 | S. cerevisiae deletion strains, locus YOR265W, strain rbl2, hits give low values 0.988 | S. cerevisiae deletion strains, locus YOR270C, strain vph1, hits give low values 0.956 | S. cerevisiae deletion strains, locus YOR290C, strain snf2, hits give low values 0.964 | S. cerevisiae deletion strains, locus YOR316C, strain cot1, hits give low values 1.01 | S. cerevisiae deletion strains, locus YPL051W, strain arl3, hits give low values 0.998 | S. cerevisiae deletion strains, locus YPL055C, strain LGE1, hits give low values 0.934 | S. cerevisiae deletion strains, locus YPL078C, strain atp4, hits give low values 0.988 | S. cerevisiae deletion strains, locus YPL106C, strain sse1, hits give low values 0.952 | S. cerevisiae deletion strains, locus YPL240C, strain hsp82, hits give low values 0.998 | S. cerevisiae deletion strains, locus YPL241C, strain CIN2, hits give low values 1.01 | S. cerevisiae deletion strains, locus YPL256C, strain CLN2, hits give low values 0.976 | S. cerevisiae deletion strains, locus YPR119W, strain clb2, hits give low values 1.01 | S. cerevisiae deletion strains, locus YPR141C, strain kar3, hits give low values 1.01 | S. cerevisiae deletion strains, locus YPR163C, strain tif3, hits give low values 1.01 | S. cerevisiae deletion strains, locus YPR167C, strain met16, hits give low values 1.01 | S. cerevisiae deletion strains, strain wtn01, hits give low values 1.01 | S. cerevisiae strains, strain wild type, hits give low values 1
